# Experimental data taken from PubChem BioAssay (EPA / NIEHS).
# Values joined by “and” are separate entries in the source; they are usually repeats but may differ in a detail not shown here. Identical values can stand only once. Records with an inconclusive call do not appear. Some structures have more than one record in an assay (separate samples or runs), and their calls can disagree. Active and inactive are the calls of the source. Rule for the calls: active = hit-call score of the fitted dose curve at least 0.9, where 1 is the maximum; inconclusive = response in the unintended direction; inactive = score below 0.9.
# Read-out: xenobiotic metabolism (CYP1A1), CYP1A1 (gene 1543)
# Experiment: CLD_CYP1A1_6hr: CellzDirect (CLD) Gene Expression Assay for xenobiotic metabolism (CYP1A1) at 6 hours (AID 2283661);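 for AC50: potency for transcript induction above DMSO vehicle baseline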
# Description: CLD_6hr is a cell-based, multiplexed-readout assay that uses hepatocyte, a human liver primary cell, with measurements taken at 6 hours after chemical dosing in a 96-well plate.CLD_CYP1A1_6hr is one of 16 assay component(s) measured or calculated from the CLD_6hr assay. It is designed to make measurements of mRNA induction, a form of inducible reporter, as detected with chemiluminescence signals by Quantitative Nuclease Protection Assay (qNPA) technology.Data from the assay component CLD_CYP1A1_6hr was analyzed at the endpoint, CLD_CYP1A1_6hr, in the positive analysis fitting direction relative to DMSO as the negative control and baseline of activity. Using a type of inducible reporter, gain-of-signal activity can be used to understand changes in the reporter gene as they relate to the gene CYP1A1. Furthermore, this assay endpoint can be referred to as a primary readout. To generalize the intended target to other relatable targets, this assay endpoint is annotated to the cyp intended target family, where subfamily is xenobiotic metabolism.
# Human hepatocyte cultures were treated daily for two consecutive days with fresh dosing solutions containing appropriate concentrations of the 320 ToxCast chemicals (chemical identities were blinded to CellzDirect and other ToxCast collaborators), vehicle control (0.2% DMSO), and positive control inducers as summarized in Table 1. Due to the large number of treatment groups and chemicals examined, the ToxCast chemicals were divided into two groups (spanning two independent cultures of hepatocytes from separate donor preparations (Hu778: ToxCast plates 1 and 2; Hu776: ToxCast plates 3 and 4). Each preparation of human hepatocyte cultures was treated with respective vehicle control, medium only control, set of six positive controls/reference chemicals for the five hepatic receptor pathways, and a subset of eight of the ToxCast chemicals (indoxacarb, pyrithiobac-sodium, norflurazon, cyhalofop-butyl, methomyl, thiram, acetochlor, and propiconazole). These replicate data, coupled with internal replicates designed within the blinded ToxCast chemical library, provided additional data to evaluate interindividual differences between hepatocyte preparations and their potential impact on chemical profiles.Cell morphology and integrity were evaluated using phase-contrast microscopy as an indicator of hepatocyte cell health (Tyson & Green, 1987). Cultures for each treatment group (i.e., media, vehicle [0.2% DMSO], positive control inducers [multiple concentrations], and the ToxCast chemicals [multiple concentrations]) were observed and cell morphology was assessed relative to vehicle control cultures at each harvest time point (0, 6, 24, or 48 h). […] Images were evaluated at the conclusion of the study to assess changes in cell integrity and account for the effects of chemical exposure on uncharacteristic changes in concentration-dependent gene expression profiles. The results from these determinations of apparent cytotoxicity were annotated (yes/no) alongside the corresponding qNPA data for reference.At the conclusion of each treatment period, hepatocyte cultures (96-well) were washed with 1 volume of HBSS, lysed by addition of 25 ul ArrayPlate lysis buffer (HTG, Tucson, AZ), and 70 ul/well of Denaturation Oil, denatured by incubation at 95C for 10 min, and frozen at approximately -70C until analysis by nuclease protection assay (qNPA) (Roberts et al., 2007). For qNPA analysis, cell lysates were thawed at 50C for approximately 30 min, qNPA probes were added, and samples were incubated at 95C for 10 min to begin the detection process by denaturing the target RNA, dissociating the duplexes and secondary structure hybridization. At the conclusion of the hybridization period, S1 nuclease reagent was added to each sample to digest all nonprotected nucleotides at 50C for 60-90 min. […]
Structure (SMILES),AC50,outcome
CCCCOC(=O)c1ccccc1C(=O)OCCCC,3.36 µM (active) and 5.18 µM (active),
N#Cc1cc(Br)c(O)c(Br)c1,,inactive
CCON=C(CC)C1=C(O)CC(c2c(C)cc(C)cc2C)CC1=O (stereo unspecified),,inactive
COC(=O)C(C)Oc1ccc(Oc2ccc(Cl)cc2Cl)cc1 (stereo unspecified),3.97 µM (active) and 4.59 µM (active),
CC(C)C1(C)N=C(c2nc3ccccc3cc2C(=O)O)NC1=O (stereo unspecified),,inactive
CCOC(=O)CC(SP(=S)(OC)OC)C(=O)OCC (stereo unspecified),3.97 µM (active),
COC(=O)c1ccccc1C(=O)OC,,inactive
CCNc1nc(Cl)nc(NCC)n1,4.72 µM (active),
COc1nc(C)nc(NC(=O)NS(=O)(=O)c2ccccc2Cl)n1,0.00131 µM (active),inactive
CC1=C(C(=O)Nc2ccccc2)SCCO1,11.1 µM (active),
CCCCNC(=O)OCC#CI,0.851 µM (active),inactive
Cc1cc(Cl)ccc1OCC(=O)O,,inactive
CS/C(C)=N/OC(=O)N(C)SN(C)C(=O)O/N=C(\C)SC,,inactive
COc1nc(NC(C)C)nc(NC(C)C)n1,3.97 µM (active),
CCc1nn(C)c(C(=O)NCc2ccc(C(C)(C)C)cc2)c1Cl,6.51 µM (active),
CCCC1COC(Cn2cncn2)(c2ccc(Cl)cc2Cl)O1 (stereo unspecified),6.32 µM (active),
N#CC(CCc1ccc(Cl)cc1)(Cn1cncn1)c1ccccc1 (stereo unspecified),1.89 µM (active),
CCCCNC(=O)n1c(NC(=O)OC)nc2ccccc21,3.66 µM (active),
CNC(=S)S,,inactive

Structure (SMILES),AC50,outcome
C=CC1(C)OC(=O)N(c2cc(Cl)cc(Cl)c2)C1=O (stereo unspecified),1.47 µM (active),
Cc1c(F)c(F)c(COC(=O)C2C(/C=C(\Cl)C(F)(F)F)C2(C)C)c(F)c1F (stereo unspecified),,inactive
OC(c1ccc(Cl)cc1)(c1cncnc1)c1ccccc1Cl (stereo unspecified),,inactive
CON(C)C(=O)Nc1ccc(Cl)c(Cl)c1,0.762 µM (active),
CC1COC(Cn2cncn2)(c2ccc(Oc3ccc(Cl)cc3)cc2Cl)O1 (stereo unspecified),,inactive
COc1cnc(OC)n2nc(NS(=O)(=O)c3c(OCC(F)F)cccc3C(F)(F)F)nc12,0.121 µM (active),
COc1nc(C)nc(NC(=O)NS(=O)(=O)c2ccccc2CCC(F)(F)F)n1,1.9 µM (active) and 287 nM (active),inactive
CCCCC(CC)COC(=O)c1ccccc1C(=O)OCC(CC)CCCC (stereo unspecified),,inactive
COC(=O)C=C(C)OP(=O)(OC)OC,,inactive
COP(=S)(OC)Oc1nc(Cl)c(Cl)cc1Cl,5.29 µM (active),
CCOC(=O)C(Cl)Cc1cc(-n2nc(C)n(C(F)F)c2=O)c(F)cc1Cl (stereo unspecified),0.375 µM (active),
C=CCC1=C(C)C(OC(=O)C2C(C=C(C)C)C2(C)C)CC1=O (stereo unspecified),,inactive
O=C(Nc1ccccc1)Nc1ccnc(Cl)c1,12.3 µM (active),
C=CCC1=C(C)[C@@H](OC(=O)[C@@H]2[C@@H](C=C(C)C)C2(C)C)CC1=O,,inactive
C#CCOS(=O)OC1CCCCC1Oc1ccc(C(C)(C)C)cc1 (stereo unspecified),3.67 µM (active),
CC(C)Oc1cc(-n2nc(C(C)(C)C)oc2=O)c(Cl)cc1Cl,1.57 µM (active),
CCNc1nc(Cl)nc(NC(C)C)n1,2.19 µM (active),
O=C(O)c1nc(Cl)ccc1Cl,4.04 µM (active),inactive
